Results from PubChem BioAssay AID504832 (National Center for Advancing Translational Sciences (NCATS), 2011).
The whole screen tested about 310,000 compounds, of which about 18,000 (5.8%) were called active. Not shown: some 22% with an inconclusive outcome. The full list was thinned out, with actives kept by preference. Unmarked numbers belong to inactive results. Calls come from the whole dose curve; as a rule, active = well fitted inhibition curve with a large enough effect; inconclusive = small, poorly fitted or top-dose-only effect, or another doubt; inactive = no such curve, though single readings can be large or run the other way.

Assay: Primary qHTS for delayed death inhibitors of the malarial parasite plastid, 48 hour incubation
Settings: P. falciparum luciferase growth in erythrocytes; series mostly up to 28.7 µM; activity change, negative = inhibition: at the top concentration
How it was run: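 Luminescence readout; reporter = integrated firefly luciferase in P. falciparum. RBC culture at 2% hematocrit, 0.1% parasitemia final, 37 C/5% CO2; decreased signal taken as growth inhibition.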
% is set by controls: 0 for no effect and ±100 for the full control effect; potency is the fitted concentration of half-maximal effect.

Compound | activity change, negative = inhibition | Potency
CCCCCCCCn1c2c(c(=N)c3c1CCC3)CCCC2 | – | 0.262 µM (active)
CCCSc1nc2c(c(=O)[nH]c(=O)n2C)n1CCc1ccccc1 | 5.19% | –
COc1ccc(CCNC(=O)CSc2nnc(-c3cccc(F)c3)o2)cc1OC | -10.6% | –
COc1ccc(Cl)cc1NC(=O)CCN1CCOCC1 | -10.9% | –
CCOC(=O)C1(CCOC)CCN(Cc2ccc(C(=O)OC)cc2)CC1 | – | 10.4 µM (active)
CCOc1ccc(NC(=S)N2CCC(N(C)CC3CCCO3)CC2)cc1 (configuration not stated) | 15% | –
CCCc1nc2c(C)cc(-c3nc4ccccc4n3C)cc2n1Cc1ccc(-c2ccccc2C(=O)O)cc1 | – | 3.79 µM (active)
CCn1nc(C)c(CNC(=O)C2CCC(=O)N(Cc3cccc(F)c3)C2)c1C (configuration not stated) | 30.1% | –
CN(C)c1nc(=Nc2cccc(Cl)c2)ss1 | – | 1.04 µM (active)
Cn1cc[n+](C)c1COc1ccc(C=O)cc1 | 8.97% | –
COc1ccc(NS(=O)(=O)c2ccc(N3CCN(CCO)CC3)c([N+](=O)[O-])c2)cc1 | -3.24% | –
O=C(CSc1nnnn1C1CCCC1)N1CCCCC1 | 98.1% | –
CCOC(=O)c1ccc(NC(=S)N2CCN(c3ccccn3)CC2)cc1 | 15% | –
COc1ccc(-c2c(-c3ccc(OC)cc3O)nc(C)nc2C(F)(F)F)cc1 | – | 7.38 µM (active)
O=C(CCCCCn1c(=S)[nH]c2ccsc2c1=O)NC1CCCCC1 | -9.79% | –
O=C(CSc1nc2[nH]ncc2c(=O)[nH]1)Nc1ccc(F)cc1 | -26.2% | –
CN(C)C(=O)CCC(=O)N1CCCCC1C(=O)Nc1ccc(Oc2ccccc2F)cc1 (configuration not stated) | 27.6% | –
CCCn1c(=O)c(C(=O)Nc2cc(C)ccn2)c(O)c2ccccc21 | 28.3% | –
Cc1ccc(C)c(OCCC(=O)OCC(=O)NC(=O)NCc2ccccc2)c1 | -8.03% | –
Cc1cc(NC(=O)Nc2c[nH]c(=O)[nH]c2=O)ccc1Br | 44.9% | –
COc1ccc(S(=O)(=O)N2CCOCC2)cc1NC(=O)c1ccc(OCC(C)C)c(OC)c1 | – | 9.28 µM (active)
Cc1cc(-c2nnc(SCC(=O)Nc3ccc(S(N)(=O)=O)cc3)n2N)n[nH]1 | -13.5% | –
COc1ccc(-c2cnc(SCCNC(=O)c3ccc4c(c3)OCO4)[nH]2)cc1 | -5.01% | –
Cc1cc(C(=O)COC(=O)c2cccs2)c(C)n1-c1c(C)n(C)n(-c2ccccc2)c1=O | 15.2% | –
CC(=O)NCc1ccc(-c2csc(NC(=O)CCCc3nc4ccccc4c(=O)[nH]3)n2)cc1 | – | 9.28 µM (active)
COc1ccccc1NC(=S)NC(=O)C(C)C | -16.3% | –

Compound | activity change, negative = inhibition | Potency
CCOc1ccc(-c2nnc3ccc(SC)nn23)cc1 | 19.5% | –
Cc1ccc(S(=O)(=O)NCc2ccc(C(=O)NC3CCC(C)CC3)cc2)cc1 (configuration not stated) | -18.1% | –
CCN1C(=O)[C@@H]2[C@@H](c3ccc(-c4cccc(Cl)c4)cc3)N3CCC[C@@]3(C(=O)OC)[C@@H]2C1=O | – | 11.7 µM (active)
O=C(O)C1=NN(c2c(F)c(F)cc(F)c2F)C(=O)CC1 | 19.6% | –
O=C(COc1cccc2ccccc12)Nc1cc(S(=O)(=O)N2CCOCC2)ccc1N1CCOCC1 | – | 11.7 µM (active)
CCOC(=O)N1CCC(NC(=O)c2cnn3ccccc23)CC1 | 3.52% | –
CCCCNC(=O)N1CCCC(N(C)CCc2ccc(OC)c(OC)c2)C1 (configuration not stated) | -0.406% | –
CC(=O)Nc1cccc(-c2csc(Nc3cccc(C)n3)n2)c1 | 286% | –
N/C(=N\OC(=O)Cc1ccccc1[N+](=O)[O-])c1ccc(Br)cc1 | -9.12% | –
CC1(C)O[C@@H]2[C@H](O1)[C@@H](COS(=O)(=O)O)O[C@H]2n1cnc2c(=O)[nH]cnc21 | 40.8% | –
CCOc1ncccc1C(=O)OCC(=O)N1c2ccccc2CC1C (configuration not stated) | 7.69% | –
Cc1ccc(S(=O)(=O)CCC(=O)Nc2nnc(CC(C)C)s2)cc1 | -11.3% | –
Cc1ccc(S(=O)(=O)N2CCOCC2)cc1C(=O)NC(=S)N(Cc1ccccc1)C(C)C | -2.96% | –
COc1ccc(CNC(=O)COC(=O)/C=C/c2ccc(S(=O)(=O)N3CCOCC3)cc2)cc1 | 2.73% | –
O=C(NCCC1=CCCCC1)c1ccc(-n2cncn2)cc1 | 221% | –
O=C(COC(=O)c1ccccc1F)Nc1cc(S(=O)(=O)N2CCOCC2)ccc1N1CCCC1 | -14.6% | –
COc1ccc(CCNC(=O)c2nnc(CS(=O)(=O)c3ccccc3)o2)cc1OC | – | 2.33 µM (active)
CCCCCCCNC(=O)C1(CC2CC(c3cccc(Br)c3)=NO2)CCN(C(=O)c2cc(OCC)c(OCC)c(OCC)c2)CC1 (configuration not stated) | – | 0.657 µM (active)
O=C(c1ccccc1)c1ccc(C(=O)N2CCN(c3ccccc3)CC2)cc1 | 16.6% | –
Cc1ccc2c(c1)N(CC(=O)N1CCCC(C)C1)C(=O)CO2 (configuration not stated) | 13.8% | –
COc1ccc(CCn2nnnc2C(c2ccccc2)N2CCN(C)CC2)cc1OC (configuration not stated) | -0.211% | –
COC(=O)c1cc(S(=O)(=O)Nc2ccc(C)c(F)c2)c[nH]1 | -8.22% | –
O=C(OCC(=O)c1c[nH]c2ccccc12)c1cccc(O)c1 | 334% | –
Oc1c(CN2CCCC2)cc(COCc2ccccc2)c2cccnc12 | – | 0.657 µM (active)
Cc1cc(/C=C2/SC(=O)N(CC(=O)N3CCCC3)C2=O)c(C)n1C | 5.8% | –
Cc1cccc(-c2c(NC(=O)c3ccco3)oc3ccc(Cl)cc3c2=O)c1 | 26.5% | –

Compound | activity change, negative = inhibition | Potency
Cc1cccc(Cn2c(N3CCN(c4ccccc4)CC3)nc3c2c(=O)n(C)c(=O)n3C)c1 | -26.6% | –
Cc1csc(NC(=O)C2=COCCO2)n1 | 115% | –
Cc1cc(C)nc(NS(=O)(=O)c2ccc(N3C(=O)C4CCCCC4C3=O)cc2)n1 (configuration not stated) | 26.1% | –
CN(CCc1ccccn1)C(=O)c1ccc(OC2CCN(Cc3ccccn3)CC2)cc1 | 0.5% | –
CCC(=O)Nc1nc2ccccc2n1Cc1ccccc1C | – | 1.47 µM (active)
O=C(CNC(=O)c1ccc(F)cc1)c1ccccc1 | 138% | –
COc1ccc(CN(C)C(=O)c2cc(-c3ccc(C)cc3C)nc3ccccc23)c(OC)c1OC | – | 9.28 µM (active)
CCN(CC)c1ccc(S(=O)(=O)N2CCOCC2)cc1NC(=O)CSc1cccc[n+]1[O-] | -26.3% | –
O=S(=O)(c1ccccc1)N(Cc1cccc(F)c1)c1ccccc1 | -19.3% | –
COc1ccc(OCc2cc(C(=O)N3CCCC3)no2)c2ccccc12 | -19.2% | –
COc1ccc(-c2cc(=O)oc3cc(OC(C)C(=O)NCC4CCC(C(=O)O)CC4)ccc23)cc1 (configuration not stated) | -13.5% | –
O=C(CN(Cc1ccccc1)C(=O)CCC(=O)Nc1ccccn1)NCCc1ccccc1 | 1.95% | –
CCOc1ccc(CN2CCNC(=O)C2CC(=O)NCCCC2CCCC2)cc1 (configuration not stated) | 13.3% | –
CC(=O)Nc1ccc(CC#N)cc1 | 3.33% | –
CCN1CCN(CCNC(=O)c2ccc(/C=C3/Sc4ccccc4N(Cc4cccc(C)c4)C3=O)cc2)CC1 | – | 11.7 µM (active)
COCCNC(=O)CSc1nc2sccc2c(=O)n1-c1ccccc1 | -7.07% | –
Cc1ccccc1NC(=O)C(C)OC(=O)CCC(=O)N(CC(C)C)c1c(N)n(CC(C)C)c(=O)[nH]c1=O (configuration not stated) | -7.74% | –
Cc1ccc2c(C)c(C(=O)N(C)Cc3ccncn3)oc2c1C | -0.404% | –
O=S(=O)(O)c1nc2ccccc2n1Cc1ccc(Cl)cc1Cl | 11.4% | –
CCN1CCN(C(=O)C2CCCN(S(=O)(=O)c3ccc(OC)c(OC)c3)C2)CC1 (configuration not stated) | 4.01% | –
CN(Cc1ccccc1)S(=O)(=O)c1nnc(NC(=O)c2ccccc2F)s1 | 0.694% | –
Cc1cc(C)c(NC(=O)CN2CCCCCC2)c(C)c1 | 49.9% | –
Cc1cccc(C)c1NC(=O)COC(=O)c1ccccc1O | 11.5% | –
O=C(O)c1ccc(NC(=O)c2cn(-c3ccccc3)nc2-c2ccc(Cl)cc2)cc1 | -13% | –
CCOC(=O)C1CCN(Cc2nnc(-c3cccc(Br)c3)o2)CC1 | 35.6% | –
CCCCn1c(N)c(N(CCOC)C(=O)CSCC(=O)Nc2cccc(C)c2)c(=O)[nH]c1=O | -10.7% | –

Compound | activity change, negative = inhibition | Potency
O=C(N/N=C\c1cc2c(cc1Cl)OCO2)c1ccc(Br)s1 | 9.16% | –
COc1ccc(CCn2c(=N)c(C(=O)NCc3ccco3)cc3c(=O)n4cccc(C)c4nc32)cc1 | – | 0.465 µM (active)
Cc1nc2sccn2c(=O)c1S(=O)(=O)NCCc1ccccc1 | -2.59% | –
CC(=O)N(Cc1cc(=O)[nH]c2ccccc12)c1ccc(C)cc1C | -19.8% | –
CCc1sc(C(=O)N2CCN(CC(=O)Nc3cccc(F)c3)CC2)cc1C | 4.46% | –
Cc1nnc(N/N=C/c2ccccn2)[nH]c1=O | – | 2.33 µM (active)
Cc1ccc(C)c(N2CCN(C(=O)CCCCn3c(=O)[nH]c4ccccc4c3=O)CC2)c1 | 46.1% | –
O=C1NC(c2ccccc2)Oc2ccccc21 (configuration not stated) | -9% | –
CCOC(=O)c1c(NC(=S)NC)sc2c1CCCC2 | – | 9.28 µM (active)
CC(=O)Nc1ccc(NC(=O)[C@@H](NC(=O)c2cccc(C)c2)C(C)C)cc1 | 11.3% | –
CC(NC(=O)CNC(=O)Cc1cccc2ccccc12)c1ccc(S(N)(=O)=O)cc1 (configuration not stated) | -6.83% | –
CN(c1ccccc1)S(=O)(=O)c1ccc(NC(=O)COc2ccccc2)cc1 | 28.6% | –
CCN(CC)CCOc1ccc2c(c1)C(=NNC(=O)c1ccccn1)c1cc(OCCN(CC)CC)ccc1-2 | – | 0.37 µM (active)
Cc1ccc(S(=O)(=O)N(CC(O)CN2CCCCC2)c2cccc([N+](=O)[O-])c2)cc1 (configuration not stated) | 3.97% | –
O=C(Cn1nc([N+](=O)[O-])nc1Br)NC1CCCCC1 | – | 1.47 µM (active)
CC(=O)c1sc(NC(=O)CCCOc2ccccc2C)nc1C | 9.54% | –
COc1cccc(C(=O)Nc2ccc(N3CCCC3)cc2)c1 | 73.1% | –
CCOc1ccc(NC(=O)c2ccc(NC(=O)C3CCCO3)cc2)cc1 (configuration not stated) | 11.7% | –
CCc1c(C)nc2c(OC)cccc2c1Cl | 10.1% | –
O=C(Nc1ccccc1N1CCN(C(=O)c2ccccc2)CC1)c1ccco1 | -14% | –
O=C(Nc1ccc([N+](=O)[O-])cc1)OCCc1ccccn1 | 40.9% | –
CCCc1cc(=O)oc2c(C)c(OC(C)C(=O)NCC(O)c3ccccc3)ccc12 (configuration not stated) | -26.5% | –
CCOC(=O)C1=C(C)NC(=S)NC1c1cccs1 (configuration not stated) | 1.1% | –
Cc1[nH][nH]c(=O)c1C(c1ccc2c(c1)OCO2)c1c(C)[nH][nH]c1=O | 0.59% | –
